In all, about 300,000 compounds went through this assay and about 2,700 (0.9%) were called active. This is one part of a sample in which actives are shown more often than they occur. A number with no mark means an inactive call.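 How the source made its calls: active means mean inhibition of at least 30% with at least half of replicates also reaching 30%; inconclusive means no clear call, values can overlap the other calls; inactive means the rest.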
target: Golgi-associated PDZ and coiled-coil motif-containing protein (Homo sapiens) (UniProt Q9HD26); assay: untagged CAL PDZ binding inhibitors, primary screen, biochemical, fluorescence polarization, HTS (AID 602252); conditions: purified CAL PDZ, TMR-peptide fluorescence polarization, 1 h; at 24.9 µM; stronger effect = higher value;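 further: 0% = DMSO neutral control and 100% = excess unlabeled competitor peptide PRC23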

Compound	inhibition
Cc1cccc(OCC(=O)OCC(=O)Nc2ccc(Cl)cn2)c1	74.8% (active)
Cc1cccc(C)c1NC(=O)CNC(=O)C1CCCC1	-2.92%
O=C(Nc1cccc(-c2nnc(-c3ccccc3)o2)c1)C1CCCO1 (stereo unspecified)	-1.93%
Cc1cccc(OCC(O)CN2CCN(S(=O)(=O)c3ccc(C)cc3C)CC2)c1 (stereo unspecified)	1.68%
CC(=O)c1c(C)[nH]c(C(=O)OCC(=O)NCCC(C)C)c1C	66.4% (active)
COCCNC(=O)C1CCN(S(=O)(=O)c2ccc3c(c2)OCCO3)CC1	-1.23%
O=S(=O)(Cc1ccc(Cl)cc1Cl)c1ccc(Cl)cc1	-1.54%
CC/C(=C(/c1ccccc1)c1ccc(OCC[N+](C)(C)C)cc1)c1ccccc1	5.44%
COc1cc(/C=C/c2ccc(/C=C/c3cc(OC)c(OC)c(OC)c3)cc2)cc(OC)c1OC	-6.47%
Cn1c(CCN2CCCCCC2)nc2cc(NC(=O)Nc3ccccc3)ccc21	49.1% (active)
COc1ccc(N=Cc2c(O)[nH]c3ccccc23)cc1OC	0.564%
CC1CC(C)CN(C(=O)C2CC(=O)N(c3ccc(F)cc3)C2)C1 (stereo unspecified)	-2.8%
COc1ccc(S(=O)(=O)N2C[C@H]3CON(C)[C@H]3C[C@H]2c2cccc(Br)c2)cc1	-1.19%
N#C/C(=C(/O)COc1cccc2ccccc12)c1nc2ccccc2[nH]1	-1.44%
COc1ccc(-c2ccc3c(c2)[C@@H]2C[C@H](N(C)S(=O)(=O)c4ccccc4)[C@H]([C@H](C)O)C(=O)N2CC3)cc1	-5.77%
CCC(CO)Oc1cc(NCc2ccccc2)c2ncn(C3CCCC3)c2c1 (stereo unspecified)	2.05%
CC(=O)Nc1ccc(S(=O)(=O)Nc2ccc(N3CCCCC3)cc2)cc1	-0.222%
O=C(Nc1c(Br)cc2c(c1Br)Cc1ccccc1-2)C(F)(F)F	-4.34%
COc1ccccc1CNC(=O)c1ccc(Cl)c(S(=O)(=O)N2CCCC2)c1	-2.41%
CN1C(c2ccc(F)cc2)=CS/C1=C(/C#N)c1nnc2n1-c1ccccc1SC2	7.66%
CCOC(=O)c1c(-c2ccc(-c3ccccc3)cc2)csc1NC(=O)CCC(=O)O	39.2% (active)
CSCCC1NC(=O)N(CC(=O)Nc2cccc(S(=O)(=O)N3CCCCCC3)c2)C1=O (stereo unspecified)	-13.3%
Cc1ccccc1NC(=O)NC1(C(=O)N2CCCC2)CCCCC1	-0.684%

Compound	inhibition
O=C1NC[C@@H](c2ccccc2)OC(=O)[C@H](Cc2ccc(F)cc2)CC/C=C/C[C@H]1CC(=O)N(CCO)Cc1ccccc1	-2.15%
O=C(O)c1ccc(/C=N/NC(=S)NCc2ccccc2)cc1	-1.3%
O=C(Nc1nnc(-c2ccccc2)o1)c1cccc(S(=O)(=O)N2CCOCC2)c1	7.28%
Cc1ccc(C(=O)N2CCN(C(=O)N3CCOCC3)CC2)cc1	-4.62%
COc1ccc(C(=O)OCc2cc(=O)n3ccsc3n2)cc1F	-3.31%
Cc1cnc(NC(=O)c2ccc(Cl)nc2)s1	5.61%
COc1cc(C(=O)CCc2ccc3c(c2)OCO3)cc(OC)c1OC	-5.96%
Cc1cc(-n2nc(C)cc2C)n2ncc(-c3ccccc3)c2n1	-1.01%
CCCn1c(=O)c(C(=O)Nc2cc(C)ccn2)c(O)c2ccccc21	-3.7%
O=Cc1ccc(Oc2cccc(C(F)(F)F)c2)nc1	2.04%
CCCCNc1c(-c2ccc(OC)c(Sc3ccc(OC)cc3)c2)nc2ccc(Cl)cn12	0.771%
COCc1nnc(NC(=O)CS(=O)(=O)Cc2ccccc2)s1	-3.64%
O=C1NC(c2ccccc2)Cc2ccncc21 (stereo unspecified)	0.221%
O=C(CNC(=O)c1cc(S(=O)(=O)N2CCOCC2)ccc1N1CCCC1)Nc1ccc(F)c(F)c1	-2.42%
C/C(=N/NC(=O)c1cc(Cl)ccc1O)C12CC3CC(CC(C3)C1)C2	0.948%
Cc1ccc2nc(C)cc(N/N=C/c3ccc(F)cc3)c2c1	-0.859%
COc1cc(C)ccc1OCC(=O)OCC(=O)c1ccc[nH]1	3.54%
CSc1ncccc1C(=O)N1CCCC(CCC(=O)NCc2ccccc2F)C1 (stereo unspecified)	4.75%
COc1cccc(C=CC(=O)C=CC=Cc2ccccc2)c1	0.692%
Cc1nn(-c2ncccn2)c2c1C(=O)CC(C)(C)C2Br (stereo unspecified)	0.781%
C[C@H](CO)N1C[C@H](C)[C@@H](CN(C)Cc2ccc(-c3ccccc3)cc2)Oc2ccc(NC(=O)Cn3cnnn3)cc2C1=O	-3.86%
CCN(CC(=O)NCc1ccco1)S(=O)(=O)c1ccc(F)cc1	-5.17%
CNN/C(N=Cc1ccc([N+](=O)[O-])s1)=N\S(=O)(=O)c1cc(C)c(Cl)cc1SCc1ccccc1	66.8% (active)

Compound	inhibition
COc1ccc(/C=C(/NC(=O)c2ccccc2)C(=O)Nc2cccc(C(=O)O)c2)cc1	-4.34%
CCc1ccc(CN(C)C(C)C(=O)Nc2ccc(S(=O)(=O)N3CCCC3)cc2)cc1 (stereo unspecified)	2.24%
O=C(Cn1c(-c2cncs2)nc2ccccc21)NC1CCCC1	41.1% (active)
CCOC(=O)C(=O)Nc1nc(-c2ccccc2)c(CC)s1	65.4% (active)
COc1ccccc1C(CNC(=O)c1ccc(C)c(S(=O)(=O)N2CCCCC2)c1)N(C)C (stereo unspecified)	-4.72%
Cc1cc([N+](=O)[O-])ccc1NS(=O)(=O)c1ccccc1	2.21%
CC(CN1CCOCC1)OC(=O)c1ccc(C(C)(C)C)cc1 (stereo unspecified)	-3.82%
CC(C)[C@@H](C(=O)OCC(=O)c1ccc2c(c1)NC(=O)CO2)N1C(=O)c2ccccc2C1=O	-3.95%
O=C1NCC(c2ccccc2)(c2ccccc2)C(=O)N1	41.9% (active)
COc1cc(/C=C/C(=O)Nc2ccc(OC)c(S(=O)(=O)N3CCOCC3)c2)ccc1OCC#N	-3.83%
COc1ccc(-c2oc3ncn(Cc4ccco4)c(=N)c3c2-c2ccc(OC)cc2)cc1	36.1% (active)
COc1ccccc1N1CCN(/N=C\C(Br)=C\c2ccccc2)CC1	1.35%
O=C(CSc1cccc[n+]1[O-])c1ccc(Cl)cc1	51.8% (active)
Oc1ccc(/C=N/Nc2nc(-c3ccccc3F)nc3ccccc23)c(O)c1	4.73%
CN1CCC(N(C)C(=O)c2ccc(Cl)c(S(=O)(=O)Nc3ccc(Cl)cc3)c2)CC1	4.93%
CCNC(=S)Nc1ccc(OC(F)(F)F)cc1	-0.766%
Cn1c(CCC(=O)Nc2ccccc2F)nnc1SCC(=O)Nc1ccccc1Cl	63.9% (active)
COc1cc(OC)cc(C(=O)NCC(=O)N2CCCCCCC2)c1	59.5% (active)
Cc1cc(C)c2c(-n3cccc3)c(C(=O)NNS(=O)(=O)c3ccc(F)cc3)sc2n1	44.4% (active)
Cc1ccc(S(=O)(=O)N2C[C@@H]3CCCC[C@@H]3[C@@H](C)[C@H]2c2cn(Cc3ccccc3)c3ccc(F)cc23)cc1	-5.03%
O=C(Nc1ccc2ccccc2c1[N+](=O)[O-])c1ccccc1	0.89%
O=C(CNC(=O)c1ccccc1F)OCC(=O)c1c[nH]c2ccccc12	53.7% (active)
CC(C)NC(=O)Nc1cccc2c1O[C@@H](CN(C)S(=O)(=O)c1ccc(F)cc1)[C@@H](C)CN([C@H](C)CO)C2=O	-0.185%

Compound	inhibition
COc1ccc2[nH]c3c(c2c1)CCN1C(=O)C(CC(=O)NCc2cccc(C(F)(F)F)c2)C[C@H](C(=O)N2CCOCC2)[C@@]31C (stereo partly specified)	-2.83%
COc1ccc(Cl)cc1C=CC=Nc1ccc(S(N)(=O)=O)cc1	1.96%
COc1cc(OC)c(C(=O)NCc2ccc3c(c2)OCO3)cc1OC	81% (active)
O=C(OCC(=O)N1CCOCC1)c1ccc(N2CCOCC2)c([N+](=O)[O-])c1	53.8% (active)
Cc1ccc(CNC(=O)Cn2cnc3c(NCc4ccccc4)ncnc32)o1	-0.092%
CC(C)(C)NC(=O)Cn1cnc2cc([N+](=O)[O-])ccc2c1=O	-5.79%
COc1cc2c(cc1OC)C(Cc1cc(OC)c(OC)cc1[N+](=O)[O-])=NCC2	-3.58%
CCOC(=O)c1c(-c2cccc(C)c2)csc1NC(=O)c1c(-c2ccccc2)noc1C	-0.763%
COc1cccc(CNC(=O)CCC2CCCN(Cc3ccc(OC(F)F)cc3)C2)c1 (stereo unspecified)	7.33%
CC(C)(C)NS(=O)(=O)NC(=O)C1=C(N2CCCC2)COC1=O	-3.4%
CN(C(=O)CSc1nnc(Nc2ccccc2)s1)C1CCS(=O)(=O)C1 (stereo unspecified)	-5.88%
Cc1ccc(OCC(=O)Nc2ccc(S(=O)(=O)Nc3ccccn3)cc2)cc1	-5.23%
CN(C)c1ccc(CSc2ccccc2)cc1	-6.85%
O=C(N[C@H]1C/C=C\C(c2ccc(F)cc2)N(Cc2ccccc2)C(=O)C1)OCC1c2ccccc2-c2ccccc21 (stereo partly specified)	-2.32%
COc1ccc(Cc2nnc(NC(=O)c3ccc(OC)cc3OC)s2)cc1	-2.81%
O=c1c(Cl)c(NC2CC2)cnn1-c1ccccc1	-0.978%
COc1ccc(CNC(=O)COc2ccccc2C(=O)c2cnn(-c3ccccc3)c2)cc1OC	-9.89%
CCOC(=O)c1c(NC(=S)NC(=O)c2ccco2)sc2c1CCCC2	58.9% (active)
NS(=O)(=O)c1ccc(CCNC(=O)c2ccc(Cl)c(S(=O)(=O)N3CCCCCC3)c2)cc1	-16.5%
O=C(COC(=O)C12CC3CC(CC(O)(C3)C1)C2)NC12CC3CC(CC(C3)C1)C2	-5.51%
CC(C)N(C(=O)[C@H]1C[C@H](CC(=O)NCCC2=CCCCC2)C(=O)N2CCc3c([nH]c4cc(CCC(=O)N(C)C)ccc34)[C@]12C)C(C)C	-1.76%
Cc1ccc(OCCNC(=O)c2cccc(S(=O)(=O)N3CCN(Cc4ccccc4)CC3)c2)cc1	-4.14%

From PubChem BioAssay AID602252 (Broad Institute, 2012)
